A number with no mark means an inactive call. No rule for the calls is given here.

The target of this experiment is Pantothenate synthetase (Mycobacterium tuberculosis (strain ATCC 25618 / H37Rv)) (UniProt P9WIL5). In words: Recombinant Mtb pantothenate synthetase (PanC) inhibitors, coupled enzyme, confirmatory (AID 375).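 Also: 0% = full reaction with vehicle and 100% = no enzyme background.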 Conditions: coupled enzyme assay; at 10 µM, hits give high values.
Sequence of Pantothenate synthetase (Mycobacterium tuberculosis (strain ATCC 25618 / H37Rv)) (P9WIL5 whole entry, looked up): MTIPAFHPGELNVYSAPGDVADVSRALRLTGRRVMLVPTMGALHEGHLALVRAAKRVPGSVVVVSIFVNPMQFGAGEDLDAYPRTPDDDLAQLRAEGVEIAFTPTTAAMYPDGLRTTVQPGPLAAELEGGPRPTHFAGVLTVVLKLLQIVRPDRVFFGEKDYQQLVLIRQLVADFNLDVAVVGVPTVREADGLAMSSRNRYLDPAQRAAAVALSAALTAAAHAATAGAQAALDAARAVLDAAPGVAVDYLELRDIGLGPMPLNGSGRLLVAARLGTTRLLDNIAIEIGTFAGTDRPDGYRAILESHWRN
For `COc1ccccc1NC(=O)C1=C(C)Nc2nc(CCCO)nn2C1c1cccnc1` (centres undefined), the inhibition is 1%. As to `COC(=O)c1[nH]c2ccc(C)cc2c1NC(=O)CN1CCCc2ccccc21`, the inhibition was 3%. In the case of `CCn1cc(C2=NCC(C)O2)c2ccccc21` (centres undefined) it was 2%; in that of `O=C1C2CCCN2C(c2ccc(Cl)cc2)N1c1nccs1` (centres undefined), 0%. Turning to `CCN(CCNC(=O)C1CCN(S(=O)(=O)CC)CC1)c1ccccc1`, the inhibition is 2%.

For the compound `Cc1ccc(Nc2nnns2)cc1C`, the inhibition was 4%.

On to `Cn1c(C(=O)NCCC2=CCCCC2)cc2c(=O)n3ccccc3nc21`, for which the inhibition was 0%. In the case of `Cc1ccc(NC(=O)c2ccco2)cc1NC(=O)CSc1nnc(-c2cccs2)n1C` it was 3%.

As for `COc1ccc(-n2ncc3c(NCc4ccc5c(c4)OCO5)ncnc32)cc1`, the inhibition is 0%. In the case of `CS(=O)(=O)Nc1ccc(C(=O)NCCc2ccccc2)cc1` it was 0%; in that of `CCCCN(C(=O)c1ccc(Cl)cc1)C1CC2CCC(C1)N2C` (centres undefined), 0%; in that of `Cc1nc(NC(=O)C23CCC(C)(C(=O)O2)C3(C)C)sc1C` (centres undefined), 0%.

For `CC1CN(C(=O)CSc2ncnc3sccc23)CC(C)O1` (centres undefined), the inhibition was 0%. For the compound `COc1ccc(C)cc1NC(=O)c1nnn(Cc2cccc(F)c2)c1N`, the inhibition was 13%. In the case of `CC(C)C1Cc2c(C#N)c(N)sc(=S)c2CO1` (centres undefined) it was 2%; in that of `NC(=O)c1sc2nc(N3CCCCC3)c3c(c2c1N)CCCC3`, 0%. For `CCn1cc(C(C)NC(=O)COc2ccc(Cl)cc2C)c(C)n1` (centres undefined), the inhibition was 0%. Regarding `CCOc1ccc(N2C(N)=NC(N)=NC2(C)C)cc1`, the inhibition is 0%. Regarding `CC(=O)Nc1cccc(NC(=O)CSc2nnnn2C)c1`, the inhibition was 0%.

With `CC(=O)NCCc1ccc(S(=O)(=O)NCc2ccc3c(c2)OCO3)cc1`, the inhibition was 0%. In the case of `CC1=CC=CC2=NC(=O)CC(C)(C(=O)N(CC(=O)NC(C)C)C3CCCC3)N12` (centres undefined) it was 4%; in that of `O=C(Nc1ccncc1)c1cc2ccccc2o1`, 3%; in that of `O=C(Oc1cc2oc(=O)c3c(c2cc1Cl)CCCC3)c1ccco1`, 0%. Take `CCC(c1nnnn1CCOC)N(Cc1ccc(C)cc1)Cc1cc2cc(OC)ccc2[nH]c1=O` (centres undefined): the inhibition was 0%. Turning to `CCOC(=O)CSc1nnc(CNC(=O)c2ccc(S(=O)(=O)N3CCCC3)cc2)n1C`, the inhibition was 10%. Then `CCOC(=O)N1CCN(CC(=O)c2c(C)[nH]c3ccccc23)CC1`, with 0%; and `COc1ccccc1N1C(=O)CC(Sc2nc(C)cc(C)n2)C1=O` (centres undefined), with 0%; and `CC(=O)[C@@]1(O)CC[C@H]2[C@@H]3C[C@H](C)C4=CC(=O)C=C[C@]4(C)[C@@]3(F)[C@@H](O)C[C@@]21C`, with 6%.

As for `COC(=O)CC(C(=O)Nc1cc(C(=O)OC)cc(C(=O)OC)c1)N1CCN(C)CC1` (centres undefined), the inhibition was 3%. Regarding `CC1(C)Cc2noc(N)c2C(C)(C)N1OC(=O)c1ccccc1`, the inhibition is 0%. In the case of `O=C(CSc1nnc(Cn2c(=O)sc3ccccc32)n1-c1ccccc1)NCC1CCCO1` (centres undefined), the inhibition is 0%. On to `C[C@H](NC(=O)Nc1cccc(C(F)(F)F)c1)C(=O)O`, for which the inhibition was 0%. Turning to `CCCCCCCC(=O)OCC(=O)[C@@]1(O)CC[C@H]2[C@@H]3CCC4=CC(=O)CC[C@]4(C)[C@H]3[C@@H](O)C[C@@]21C`, the inhibition is 1%. In the case of `Cc1ccc2c(c1C)NC(C(=O)O)C1CC=CC21` (centres undefined) it was 0%; in that of `CCOc1ccc(NC(=O)CN(c2cc(C)cc(C)c2)S(=O)(=O)c2c(C)noc2C)cc1`, 7%; in that of `COc1cccc(C(=O)n2cnnc2N)c1OC`, 4%.

As for `Cc1ccccc1NS(=O)(=O)c1cc(S(C)(=O)=O)ccc1Cl`, the inhibition is 0%. With `O=C(O)C1CC(=O)N(c2ccc(OCc3c(F)cccc3Cl)cc2)C1` (centres undefined), the inhibition was 2%. With `CCOC(=O)c1cc2sccc2n1CC(=O)Nc1ccc(OC)cc1OC`, the inhibition is 0%.

For orientation: inhibition means the change of the read-out against control, counted positive when it falls.

The values are drawn from PubChem BioAssay.
